From ChEMBL document CHEMBL3988442, “University of Dundee, Small-Polar-MMV Screening Library” (2021)

Target: T1, Aspartate--tRNA(Asp/Asn) ligase (Mycobacterium tuberculosis (strain ATCC 25618 / H37Rv)) (UniProt P9WFW3)
T1 sequence (whole entry): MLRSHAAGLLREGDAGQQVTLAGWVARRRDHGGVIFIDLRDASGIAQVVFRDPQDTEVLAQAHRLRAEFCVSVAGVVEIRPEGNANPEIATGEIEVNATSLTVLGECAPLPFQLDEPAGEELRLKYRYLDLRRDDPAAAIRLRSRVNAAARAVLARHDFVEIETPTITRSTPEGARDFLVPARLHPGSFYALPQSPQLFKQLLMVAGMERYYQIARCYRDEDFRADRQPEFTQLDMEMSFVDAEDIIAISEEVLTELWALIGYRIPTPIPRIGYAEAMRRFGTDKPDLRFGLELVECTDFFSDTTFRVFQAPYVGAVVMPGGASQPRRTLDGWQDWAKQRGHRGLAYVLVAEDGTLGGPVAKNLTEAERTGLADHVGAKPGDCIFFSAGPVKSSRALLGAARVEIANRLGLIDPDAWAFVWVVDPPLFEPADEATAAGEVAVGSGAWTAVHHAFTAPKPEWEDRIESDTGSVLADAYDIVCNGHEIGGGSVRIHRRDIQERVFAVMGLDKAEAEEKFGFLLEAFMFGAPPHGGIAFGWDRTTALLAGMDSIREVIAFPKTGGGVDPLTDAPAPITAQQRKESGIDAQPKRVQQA
Assay: Assay for Asp RNA synthetase-1 from Mycobacterium tuberculosis
Format: functional
Parameters: scale not given: in the data most compounds retested in dose-response had high values
Conditions: 30 µM

| Structure (SMILES) | Percent Effect |
| --- | --- |
| COCCN1CCN(CCCS(C)(=O)=O)CC1C (stereo not given) | -5.8% |
| NC(=O)C1CN(C(=O)Nc2ccccc2-c2cccs2)CCO1 (stereo not given) | -9.88% |
| CN(Cc1ccco1)[C@@H]1CN(Cc2ccco2)[C@@H]2CCCO[C@H]12 | -1.66% |
| Cc1nnc(N2CCC(CS(N)(=O)=O)CC2)c(C#N)c1C | 6.31% |
| Cn1cc(CN2CC3(CCN(C(=O)c4cscn4)C3)C2)cn1 | -5.56% |
| COCCN1C[C@H]2[C@@H](C1)N(C(=O)c1cccs1)CC[C@H]2OC | 0.503% |
| O=C(NCC1CC1)C1=NOC2(CCN(Cc3ccc4c(c3)OCO4)C2)C1 (stereo not given) | 2.18% |
| OC(CN1CCOCC1)CN1CCc2c(ncn2C2CC2)C1 (stereo not given) | -8.33% |
| CSCCCN1CCCC1c1noc(C)n1 (stereo not given) | 1.68% |
| O=C1COC2(CCN(Cc3cccs3)CC2)CN1c1ccccc1 | -2.62% |
| CN(Cc1ccc(Cl)s1)C(=O)c1cccc(OCC(N)=O)c1 | -2.2% |
| CCc1cccc(OCC(=O)N2CCCC(n3cncn3)C2)c1 (stereo not given) | -0.88% |
| OCC1CCCN1c1cc(N2CCc3ccccc3C2)ncn1 (stereo not given) | 1.24% |
| COc1c(CNC2CCSc3ccc(F)cc32)c(C)nn1C (stereo not given) | 0.879% |
| CC(C)c1nnc2n1CCN(C(=O)c1ccc(-n3cnnc3)cc1)C2 | -3.86% |
| COc1ccc(C)cc1CNCc1ccc(-n2nc(C)cc2C)nc1 | -2.68% |
| CNc1cncc(C2CCCN2Cc2c[nH]cn2)n1 (stereo not given) | 7.49% |
| Cc1cc(CN2CCN(c3ccc4nncn4n3)C(C)C2)no1 (stereo not given) | -3.98% |
| CNS(=O)(=O)c1cccc(CNC(=O)c2c(C)nn(C)c2C)c1 | -4.44% |
| CN1CCOC(CNCc2cccc(OCc3ccccn3)c2)C1 (stereo not given) | -8.22% |

| Structure (SMILES) | Percent Effect |
| --- | --- |
| CC(C)Nc1nc(N2CCCC2)nc2c1CN(C(C)C)CC2 | 2.18% |
| CC(C)c1nn(CC(=O)N2CCCCC2)c(=O)c2c1cnn2C(C)(C)C | -5.41% |
| Cc1nc(CNC(=O)NCCc2ccc(N(C)C)cc2)cs1 | 6.93% |
| COc1ncccc1NC(=O)NCC(O)c1ccc(F)cc1F (stereo not given) | 4.06% |
| O=C(CN1CCCCC1C1OCCO1)Nc1ccc(F)c(F)c1 (stereo not given) | 3.65% |
| CCN(c1ccc(C(=O)NCCCN2CCOCC2)cc1)S(=O)(=O)CC | 4.46% |
| COCC1CN(Cc2ccncc2)Cc2nnn(CC3CC3)c21 (stereo not given) | 0.981% |
| O=C(c1cnccn1)N1C[C@@H]2CC[C@H](C1)N(C(=O)Cc1ccsc1)C2 | -3.45% |
| CCS(=O)(=O)N1CCC2(CCCN(Cc3cc(OC)ccc3F)C2)C1 (stereo not given) | 0.836% |
| CC(C)c1nccn1C1CCCN(C(=O)c2ccnc(N(C)C)c2)C1 (stereo not given) | 2.16% |
| CN(C)CCO[C@@H]1CC[C@H]2[C@H]1OCCN2C(=O)COc1ccccc1 | 1.51% |
| Cc1ccccc1C(=O)NCc1ccc(N2CCNC(=O)C2)cc1 | 0.212% |
| CN(Cc1ccccc1)C1COC2(CCN(Cc3nccs3)CC2)C1 (stereo not given) | -2.36% |
| Cc1ccc(N2CC[C@H]3C[C@@H](C(=O)N4CCOCC4)O[C@H]3C2)nn1 | 0.749% |
| CCN(Cc1ccc2c(c1)OCCO2)C(=O)NCc1nc(C)cs1 | -0.519% |
| O=C(NCC1CC1)C1CN(C(=O)c2cccc(Cl)c2)CC12CCOCC2 (stereo not given) | 11.9% |
| Cc1ccc(-c2nc(CCNC(=O)CCN3CCOC3=O)co2)cc1 | -1.93% |
| CCOc1ncccc1CNC(=O)Nc1ccc(N(C)C)nc1 | 3.77% |
| O=c1cc2c(nn1CN1CCOCC1)CCC2 | 2.64% |
| CCC(=O)N1CCCC1c1nccnc1Nc1nc(C)cc(C)n1 (stereo not given) | 4.25% |
